Assay: small molecules boosting NK-mediated OVCAR3 lysis – imaging, primary NK cells, calcein-AM imaging, primary screen (AID 1508625);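 note: compound given to NK cells 16 h before adding targets at 1.5 to 1 ratio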;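 for z-score: more negative robust z means stronger NK killing of tumor cells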
Conditions: OVCAR3 lysis by primary NK cells, at 5 µM; z-score: measured here: robust Z-score, single-point normalisation

| SMILES | corrected activity, negative = more killing [%] | z-score |
| --- | --- | --- |
| COc1ccccc1CC(C)NC1CCCc2c1[nH]c1ccc([N+](=O)[O-])cc21 (stereo unspecified) | 2.84 | 1.24 |
| FC(F)(F)c1ccc(CNCCc2ccc3c(c2)OCO3)cc1 | -3.37 | -1.07 |
| COc1ccc(C2(CN)CCCC2)cc1OC | -1.26 | -0.675 |

Reference: PubChem BioAssay AID1508625 (Wald Lab, School of Medicine, Case Western Reserve …, 2021)
